Assay results reported in PubChem BioAssay AID1030 (National Center for Advancing Translational Sciences (NCATS), 2008).
Out of some 220,000 compounds screened, about 16,000 (7.3%) were called active. Not shown: some 25% with an inconclusive outcome. Calls follow the shape of the dose curve; as a rule, active = well fitted inhibition curve with a large enough effect (not every such curve was filed as active); inconclusive = small, poorly fitted or top-dose-only effect, or another doubt; inactive = no such curve, though single readings can be large or run the other way. What follows is part of a selection rich in actives, with near analogues and random picks from the rest.

Target: Aldehyde dehydrogenase 1A1 (Homo sapiens) (UniProt P00352)
Sequence (P00352 whole entry, looked up): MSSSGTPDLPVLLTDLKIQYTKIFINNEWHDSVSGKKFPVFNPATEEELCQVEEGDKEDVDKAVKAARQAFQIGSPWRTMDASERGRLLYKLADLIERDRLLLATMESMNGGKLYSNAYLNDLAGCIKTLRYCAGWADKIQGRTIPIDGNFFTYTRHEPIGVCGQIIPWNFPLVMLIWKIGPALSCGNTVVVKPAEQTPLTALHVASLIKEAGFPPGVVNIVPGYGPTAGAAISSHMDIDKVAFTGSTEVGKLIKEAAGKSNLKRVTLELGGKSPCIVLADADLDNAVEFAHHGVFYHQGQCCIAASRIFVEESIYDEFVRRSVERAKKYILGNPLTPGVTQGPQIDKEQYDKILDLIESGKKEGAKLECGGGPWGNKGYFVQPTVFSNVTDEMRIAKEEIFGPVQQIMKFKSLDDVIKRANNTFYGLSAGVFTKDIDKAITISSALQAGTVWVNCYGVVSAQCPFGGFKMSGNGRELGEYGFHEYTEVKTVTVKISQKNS
Experiment: qHTS Assay for Inhibitors of Aldehyde Dehydrogenase 1 (ALDH1A1);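 as to activity, negative = inhibition: plate controls were no enzyme wells and a reference inhibitor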
Conditions: Purified ALDH1A1, NADH fluorescence, propionaldehyde substrate; series mostly up to 75.3 µM; activity, negative = inhibition: at the top concentration
Potency is read from the fitted curve at half-maximal effect.

activity, negative = inhibition, inactive:
CC(c1ccco1)N(C(=O)COc1ccccc1[N+](=O)[O-])c1ccccn1 (stereo not given) -2.13%
COC(=O)C1=C(C)N(C(C)c2ccccc2)C(=O)/C1=C\c1ccco1 (stereo not given) -9.78%
c1ccc2nc(C3=NCCN3)cnc2c1 -9.53%
COc1ccc(Cn2c(=O)cc(C)[nH]c2=S)cc1 -0.953%
C=C(C)C(=O)c1ccc(F)cc1 0.333%
COCCCNC(=O)/C=C/c1ccc(OCc2c(F)cccc2Cl)cc1 -5.86%
CCc1nnc(NS(=O)(=O)c2ccc(N=Cc3c(C)[nH]n(-c4ccc(C)cc4)c3=O)cc2)s1 -7.49%
CC/C(Cc1ccccc1)=N/NC(=O)CCn1nnc2ccccc21 -4.78%
COC(=O)c1cc2n(n1)CCCNC2=O -1.44%
O=C(Nc1ccccc1C(=O)N1CCCCCC1)c1ccccc1Cl 0.473%
Cc1ccc(SC(C)C(=O)NCc2ccc(F)cc2)cc1 (stereo not given) 10.6%
CCOC(=O)Cc1ncccc1C(=O)Nc1ccc(OC(F)(F)F)cc1 0.304%
CCCC(=O)N1CCc2[nH]c3ccccc3c2C1 0.311%
OCCC1CN(Cc2cccc(OC3CCCC3)c2)CCN1Cc1ccsc1 (stereo not given) 3.75%
COC(=O)COc1ccc(S(=O)(=O)N2CCOCC2)cc1 10.5%
Oc1ccccc1C=NC1CCCCC1N=Cc1ccccc1O (stereo not given) 11%
CCOC(=O)c1ccc(COC(=O)c2cc(=O)[nH]c3ccccc23)o1 -5.02%
CCOc1ccc(/C=C(/NC(=O)c2ccccc2)C(=O)NCCC(=O)O)cc1 3.16%
O=C(Nc1ccc(Cl)cc1)N1CCc2[nH]c3ccccc3c2C1 3.97%
O=C(NC1CCCCC1)C1CCCN(S(=O)(=O)c2ccc(Br)s2)C1 (stereo not given) 2.8%
Cc1ccc(-c2noc(CSc3nnc(-c4cccs4)n3C)n2)cc1 -10.9%
O=C(NCc1ccc2c(c1)OCO2)c1ccc(Cl)s1 11.5%
CC1=C2[C@@H](O)[C@H]([C@@H](C)C(=O)NCCC(C)C)CC[C@@]2(C)C=CC1=O 3.98%
CCOc1ccc2sc(NS(=O)(=O)c3ccc(N)cc3)nc2c1 6.19%
Cc1[nH]c(=O)c(C(=O)/C=C/c2ccccc2)c2c1CCCC2 4.06%
CCCC(=O)Nc1nc2ccc(NC(=O)c3c(F)c(F)c(OC)c(F)c3F)cc2s1 5.83%
CCN(CC)C(=O)Oc1ccc(Br)cc1C(=O)Nc1ccc(F)c(Cl)c1 4.26%
COc1cc(NS(=O)(=O)c2ccc(NC(=O)CN3C(=O)c4ccccc4C3=O)cc2)ncn1 5.24%
OCCC1CN(Cc2cccn2-c2nccs2)CCN1CCc1ccccc1 (stereo not given) 11.6%
Cc1cc2ccccc2n1CCC(=O)O 10.7%
CCOCCCNC(=S)N1CCC(NC(=O)C2CCCCC2)CC1 6.18%
CN1CCN(S(=O)(=O)c2cccc(C(=O)O)c2)CC1 5.17%
O=C(O)c1ccc(NS(=O)(=O)c2ccc3c(c2)C(=O)c2cc(S(=O)(=O)Nc4ccc(C(=O)O)cc4)ccc2-3)cc1 -1.43%
CCOC(=O)N1CCN(C(=O)Cc2ccc(-n3c(=S)[nH]c4ccccc4c3=O)cc2)CC1 -10.4%
CCC(C)(C)NC(=O)CN(C(=O)C(=O)Nc1ccc2c(c1)OCCO2)C(C)(C)CC 1.57%
O=C(COc1cccc2ccccc12)Nc1cc(S(=O)(=O)N2CCOCC2)ccc1N1CCOCC1 -7.3%
Cc1ccc(OCC(=O)NNC(=S)NCc2ccccc2)cc1 -1.88%
Cc1cccc(N2C(=O)c3cccnc3C2=O)c1 2.24%
CC(/C=N/NC(=O)c1ccncc1)=C\c1ccco1 -12.5%
COc1ccc(/C(C)=N/Nc2cc(C(F)(F)F)ccc2Cl)c(OC)c1 15%
O=C(Nc1cccc(C(F)(F)F)c1)c1ccc(N2CCNCC2)c([N+](=O)[O-])c1 -4.94%
COc1cccc2c(N/N=C/c3ccco3)cc(C)nc12 -13.1%
CCOC(=O)CSc1nc(C)cc2c1C(=O)OC2 -2.92%
CCC(C)[C@@H](N)C(=O)O (stereo not given in full) 7.63%
Cc1csc(SCC(=O)Nc2sccc2C#N)n1 -1.71%
O=C(C1=C[C@H](c2coc3ccccc3c2=O)C[C@H](OCc2ccc(CO)cc2)O1)N1CCN(Cc2ccccc2)CC1 -12.4%
CCN(CC)CCCSc1nc2ccccc2s1 -13.5%
CC(=O)c1c(-c2ccccc2)c2ccccc2[nH]c1=O -7.94%
CCOC(=O)C1=C(O)CSC1=Nc1cccc(Cl)c1 3.32%
O=C(COC(=O)c1ccc(F)cc1)Nc1nc2ccc([N+](=O)[O-])cc2s1 8.53%
CC(C)NC(=O)NC(=O)COC(=O)c1ccc(NC(=O)CC#N)cc1 6.29%
Cc1ccc(NC(=O)CSc2nnc(COc3ccccc3C)o2)cc1 -7.39%

Potency, inactive:
CCOc1ccc(/C=N/NC(N)=S)cc1

Potency, active:
COc1ccc(C(=O)NC(=S)Nc2ccccc2N2CCN(S(C)(=O)=O)CC2)cc1OC 0.501 µM
CC(=O)Nc1ccc(NC(=O)CSc2nnc(COc3ccccc3C)n2CC2CCCO2)cc1 (stereo not given) 10 µM
Cc1cc(C)n(-c2nc(SCC(=O)N3CCCC3)c3c4c(sc3n2)CCCC4)n1 14.1 µM
CCN(C(=O)CSc1ncn[nH]1)c1cccc2ccccc12 25.1 µM
N/C(=N\OC(=O)Nc1ccc(Cl)c(Cl)c1)c1ncc(C(F)(F)F)cc1Cl 25.1 µM
Cc1ccc(C2CC2C(=O)NN)cc1 (stereo not given) 14.1 µM
O=c1c(Cl)c(NCc2ccc(F)cc2Cl)cnn1C12CC3CC(CC(C3)C1)C2 15.8 µM
COc1cc(SC)ccc1C(=O)Nc1cc(C)ccn1 22.4 µM
Cc1c(NC(=O)/C=C/C(=O)O)cccc1[N+](=O)[O-] 25.1 µM
CSCCC(NC(=O)c1ccco1)C(=O)OCC(=O)Nc1ncc(Cl)c(C)c1Cl (stereo not given) 22.4 µM
CC(C)n1c(=S)[nH]c2cc(C(F)(F)F)ccc21 31.6 µM
CCC(c1nnnn1Cc1ccco1)N(CCc1ccccc1)Cc1cc2cccc(C)c2[nH]c1=O (stereo not given) 7.94 µM
